Sm TGR inh – inhibitors of Schistosoma mansoni thioredoxin glutathione reductase; Q962Y6; purified TGR, DTNB reduction, TNB absorbance 405 nm; Potency, µM (series often up to 114 µM), usual class: inhibitors; 360,000 compounds, 3% hits; AID 485364; note: nearly all actives have a fitted effect of over 60% in size
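First, TGR (20 nM dispensed) and NADPH were mixed with compound. Second, a 15 min room-temperature incubation followed. Third, further NADPH and then DTNB were added to start the reaction. Finally, TNB absorbance was monitored kinetically.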
Giardia FBPA inh – Giardia lamblia aldolase inhibition; 290,000 compounds, 0.71% hits; Potency, µM (highest dose often 59.6 µM), most hits filed as inhibitors; purified Giardia FBPA; note: nearly all actives have a fitted effect of over 55% in size
Target sequence (A8B2U2 whole entry, looked up): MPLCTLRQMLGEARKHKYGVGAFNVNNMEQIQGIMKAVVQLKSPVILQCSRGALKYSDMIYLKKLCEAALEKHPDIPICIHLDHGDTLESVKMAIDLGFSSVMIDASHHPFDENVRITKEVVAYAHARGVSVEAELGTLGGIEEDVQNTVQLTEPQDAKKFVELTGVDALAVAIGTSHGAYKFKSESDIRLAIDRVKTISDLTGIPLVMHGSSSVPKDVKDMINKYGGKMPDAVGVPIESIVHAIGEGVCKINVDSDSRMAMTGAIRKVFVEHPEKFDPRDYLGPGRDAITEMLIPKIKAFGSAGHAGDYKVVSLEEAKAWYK
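Giardia FBPA (40 nM reagent) was preincubated 10 min at RT with compound (up to 57.5 uM final), then substrate plus GAPDH/TPI/NAD/arsenate coupling system with diaphorase/resazurin was added; resorufin fluorescence (525/598 nm) was read after 20 min.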
HCMV inh – blocks human cytomegalovirus replication; HFF cells, HCMV-luciferase reporter, 72 h; stronger effect = lower value; activity change, negative = inhibition, % at 57.5 µM; 410,000 compounds, 4.5% hits; in the data active = activity change below about -60%; inconclusive = no clear call, values can overlap the other calls; inactive = above about -39%
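Inhibition of viral replication was scored as loss of reporter luminescence in HFFs infected with HCMV-luciferase (MOI 1 PFU/cell) for 72 h; compounds tested at 2 doses, normalized to buffer and Salinomycin controls.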
Pf growth 96h – P. falciparum growth inhibition at 96 hours | 320,000 compounds, 6.9% hits | P. falciparum luciferase reporter growth, 96 h | Potency, µM (titrated, usually from 28.7 µM), usual class: inhibitors
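Readout is luminescence from an integrated firefly luciferase in P. falciparum. Red cells, 2% hematocrit and 0.05% parasitemia final, were cultured with compound through two parasite generations (96 hours) at 37 C, 5% CO2.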
Pf growth 48h – P. falciparum growth inhibition at 48 hours (one generation). P. falciparum luciferase growth in erythrocytes, 48 h. Potency, µM (highest dose often 28.7 µM), usual class: inhibitors. 310,000 compounds, 5.9% hits. AID 504832
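Read-out is firefly luciferase luminescence from an integrated reporter in P. falciparum, so falling signal marks reduced parasite growth. Infected erythrocytes were at 2% hematocrit and 0.1% parasitemia (final) in Albumax-supplemented RPMI 1640.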
Large screens that a line does not name were inactive. The list is not random: actives were taken first. Their share in the collection is about 14%. Unless noted, calls come from the whole dose curve; as a rule, active = well fitted curve in the direction sought with a large enough effect; inconclusive = small, poorly fitted or top-dose-only effect, or another doubt; inactive = no such curve, though single readings can be large; an effect the other way counts as inactive or inconclusive.

Cc1cccc(-c2nc(CS(=O)CC(=O)NCc3ccco3)c(C)o2)c1 (stereo not given)	Sm TGR inh inconclusive, Pf growth 96h inconclusive
O=C(Nc1ccccc1C(=O)N1CCCC1)c1ccc(Cl)cc1Cl	HCMV inh inconclusive, Pf growth 96h 12µM (no result: Giardia FBPA inh)
CC(C)NC(=S)N/N=C/c1cc(Br)ccc1O	Pf growth 96h 1.7µM, Pf growth 48h 2.1µM
COc1ccc(-c2nn(CCC#N)cc2C(=O)Nc2ccccc2)cc1OC	Sm TGR inh inconclusive
COc1ccc(CCNC(=O)COc2ccc(N(C)S(=O)(=O)c3ccc(Cl)cc3)cc2)cc1	Pf growth 96h inconclusive, Pf growth 48h inconclusive
CCc1[nH]nc2c1C(c1ccsc1)C(C#N)=C(N)O2 (stereo not given)	Pf growth 96h 10µM
CC(=O)c1c(C)n(Cc2ccccc2Cl)c2ccc(O)cc12	HCMV inh -62.0, Pf growth 96h inconclusive
CN(C)C(=O)Oc1ccc(Br)cc1C(=O)Nc1ccc(F)c(Cl)c1	Pf growth 96h inconclusive, Pf growth 48h 1.2µM
CCOC(=O)/C(C#N)=C/c1c(N2CCN(CC)CC2)nc2c(C)cccn2c1=O	none
CC(=O)c1ccc(N2CCN(C(=O)c3cn(Cc4ccccc4)nc3-c3cccnc3)CC2)c(F)c1	Pf growth 96h 9.3µM, Pf growth 48h 13µM (no result: Giardia FBPA inh)
CC(=O)C12CCCCC1CC1C3CC(C)C4(O)CC(=O)CCC4(C)C3CCC12C (stereo not given)	Pf growth 96h 9.28µM
CCOC(=O)COc1ccc(/C=C/[N+](=O)[O-])c(OCC(=O)OCC)c1	HCMV inh -104.8, Pf growth 96h inconclusive, Pf growth 48h inconclusive
Cc1nccn1CCC(=O)NC1CC(C)(C)Cc2c1cnn2-c1ccccc1 (stereo not given)	none (no result: Sm TGR inh, Giardia FBPA inh, Pf growth 96h, Pf growth 48h)
COc1ccc(NS(=O)(=O)c2ccc(-n3cccn3)cc2)cc1OC	HCMV inh inconclusive (no result: Giardia FBPA inh, Pf growth 96h, Pf growth 48h)
CS(=O)(=O)N1CCC(C(=O)Nc2cc(Cl)c(Cl)cc2Cl)CC1	Pf growth 96h 2.1µM
Cc1ccc(C(=O)OC(C)C(=O)NC2CCCCC2C)cc1S(=O)(=O)N1CCOCC1 (stereo not given)	Pf growth 48h inconclusive (no result: Giardia FBPA inh)
O=C1C2CCCCC2C(=O)N1c1ccc(NC2CCCCC2)c([N+](=O)[O-])c1 (stereo not given)	Pf growth 96h inconclusive
Cc1ccc2c(CC(=O)Nc3c(C(=O)c4ccc(C)c(F)c4)oc4ccccc34)coc2c1	none (no result: Giardia FBPA inh, Pf growth 96h, Pf growth 48h)
COc1ccc(CCN2CC(C(=O)NCc3cccc4[nH]ccc34)CCC2=O)cc1 (stereo not given)	HCMV inh inconclusive, Pf growth 96h 9.3µM
CC(C)(C)C1=C(C#N)C(c2cc3c(cc2Br)OCO3)C(C#N)=C(N)O1 (stereo not given)	Sm TGR inh 2.8µM
Nc1ncnc2c1nc(Br)n2[C@@H]1O[C@@H]2COP(=O)(O)O[C@H]2[C@H]1O	HCMV inh -76.3 (no result: Sm TGR inh, Giardia FBPA inh, Pf growth 96h, Pf growth 48h)
COc1ccc(NCc2ccc(OC)c(Cn3ccnc3)c2)c(OC)c1	Pf growth 48h inconclusive
O=C(CSc1nnnn1-c1ccccc1)NC(=O)NCc1ccco1	none (no result: Pf growth 48h)
Cc1nn(Cc2ccccc2Cl)c(Cl)c1C(=O)NCCc1ccccc1	none
COc1ccc2[nH]c3c(=O)n4c(nc3c2c1)SCC4	Pf growth 96h 10µM
Cc1ccc(N(CC(=O)N2CCCCCC2)S(C)(=O)=O)cc1Cl	HCMV inh inconclusive, Pf growth 96h 7.4µM
COC(=O)c1ccc(C(NC(=O)OCc2ccccc2)/C(F)=C/[C@@H](C)C(=O)NCc2cccnc2)cc1 (stereo not given in full)	none (no result: Sm TGR inh, HCMV inh, Pf growth 96h, Pf growth 48h)
Cc1csc2ncnc(N3CCN(S(=O)(=O)c4cccc(C(F)(F)F)c4)CC3)c12	HCMV inh -92 (no result: Giardia FBPA inh)
Fc1ccc(CN2CCN(c3ncccn3)CC2)c(F)c1	Giardia FBPA inh inconclusive, Pf growth 96h inconclusive
O=C(CCc1ccccc1)N/N=C/c1cc(Br)ccc1O	HCMV inh -76, Pf growth 96h 6.6µM, Pf growth 48h 4.1µM
COc1ccc(CNC(=O)c2ccc(S(=O)(=O)N3CCCC3)cc2)cc1OC	Pf growth 96h inconclusive (no result: Pf growth 48h)
COc1ccc(OC)c2c1C(=O)C(Cl)=C(Cl)C2=O	Sm TGR inh inconclusive, Giardia FBPA inh 1.26µM, HCMV inh -91.2
O=C(c1ccc2c(c1)OCO2)C1CCCN(Cc2cc(F)ccc2-n2cccn2)C1 (stereo not given)	Pf growth 48h inconclusive
O=c1cc(CO)oc(CN2CCN(c3cccc(C(F)(F)F)c3)CC2)c1O	none (no result: Pf growth 96h)
O=c1c2ccccc2nc(/C=C\c2ccccc2[N+](=O)[O-])n1-c1ccccc1O	Pf growth 96h inconclusive, Pf growth 48h 6.6µM
O=C(Nc1cccn(Cc2c(Cl)cccc2Cl)c1=O)c1ccc(Cl)cc1Cl	HCMV inh -97, Pf growth 48h inconclusive
Cn1c(N)c(C(=O)COC(=O)c2ncc(Cl)c(Cl)c2Cl)c(=O)n(C)c1=O	none
CCn1c(/C=C/c2ccc(F)cc2)nc2ccccc2c1=O	Pf growth 96h inconclusive, Pf growth 48h inconclusive
Cc1cc(Cl)ccc1NC(=S)N(CCCN1CCOCC1)Cc1cccs1	Pf growth 96h 12µM, Pf growth 48h inconclusive
COCCCNC(=O)c1ccc(N(C)S(C)(=O)=O)cc1	Sm TGR inh 28µM
Cc1sc2ncnc(N3CCN(S(=O)(=O)c4ccc(C(C)(C)C)cc4)CC3)c2c1C	HCMV inh -82 (no result: Sm TGR inh, Giardia FBPA inh, Pf growth 96h, Pf growth 48h)
COc1ncccc1C(=O)NC1CCCc2c1cnn2-c1cc(C)cc(C)c1 (stereo not given)	HCMV inh -61
COCCCNC(=S)N/N=C/c1ccccc1O	HCMV inh -62, Pf growth 96h inconclusive, Pf growth 48h inconclusive
Cc1ccc(-c2nc(CS(=O)CC(=O)NCCCN3CCN(Cc4ccccc4)CC3)c(C)o2)cc1 (stereo not given)	HCMV inh -75, Pf growth 96h 6.6µM, Pf growth 48h inconclusive
c1ccc(Cn2nnnc2C(c2cccs2)N2CCCCCC2)cc1 (stereo not given)	HCMV inh inconclusive, Pf growth 48h inconclusive (no result: Pf growth 96h)
CC(C)CC1Nc2ncnc(N3CCN(c4ccccc4)CC3)c2N(Cc2ccccc2)C1=O (stereo not given)	Sm TGR inh inconclusive, Pf growth 96h 12µM, Pf growth 48h 10µM (no result: Giardia FBPA inh)
CN(C(=O)c1cc2nc(-c3ccc4c(c3)OCO4)cc(C(F)(F)F)n2n1)c1ccc(OC(F)(F)F)cc1	none (no result: Giardia FBPA inh, Pf growth 96h, Pf growth 48h)
CC1CC(C)CN(CCC(=O)Nc2ccc(Br)cc2)C1 (stereo not given)	Pf growth 96h 7.4µM
O=C(Cn1c(=O)n(CC2CS2)c2ccccc21)N1CCCCCC1 (stereo not given)	HCMV inh -70, Pf growth 48h inconclusive (no result: Sm TGR inh)

Source: PubChem BioAssay (National Center for Advancing Translational Sciences (NCATS))
